Source: PubChem BioAssay
The source made the active and inactive calls. No rule for the calls is given here.

Assays:
[1] = liver-stage malaria parasite load reduction – cell-based, known kinase inhibitor set, luminescence, hepatoma host viability (AID 624392); settings: Plasmodium liver stage in hepatoma cells, luciferase luminescence, concentration not given here; liver cell % of control: measured here: host liver cell viability; parasite % of control: stronger effect = lower value;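 also: infected cells incubated roughly two days before readout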
[2] = altered dexamethasone sensitivity, NF-kB reporter, cell-based, luciferase, IL-1B stimulus (AID 624486); settings: IL-1B + dexamethasone, luminescence; percent of negative control (+Dex): actives lie on both sides, concentration not given here; z-score: measured here: IL-1B alone, no Dex;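 as to percent of negative control (+Dex): 100% = mean signal of vehicle control wells on the plate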
[3] = biological target: Cellular tumor antigen p53 (Homo sapiens) (UniProt P04637); assay: GFP-p53 level modulators in HPV16+ cells – imaging, known kinase inhibitor set, EGFP/DsRed ratio (AID 1053116); settings: GFP-p53 stability, stronger effect = higher value; EGFP object count: measured here: GFP-p53 positive objects count;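 also: cells exposed to compounds for 24 h at 37 °C before reading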
[4] = inducers of IRF3 signaling, differentiated THP-1 – cell-based, PMA-stimulated THP-1, luminescence (AID 1053176); settings: PMA-differentiated THP-1, IRF3 reporter luminescence; stronger effect = higher value

Sequence of Cellular tumor antigen p53 (Homo sapiens) (P04637 whole entry, looked up): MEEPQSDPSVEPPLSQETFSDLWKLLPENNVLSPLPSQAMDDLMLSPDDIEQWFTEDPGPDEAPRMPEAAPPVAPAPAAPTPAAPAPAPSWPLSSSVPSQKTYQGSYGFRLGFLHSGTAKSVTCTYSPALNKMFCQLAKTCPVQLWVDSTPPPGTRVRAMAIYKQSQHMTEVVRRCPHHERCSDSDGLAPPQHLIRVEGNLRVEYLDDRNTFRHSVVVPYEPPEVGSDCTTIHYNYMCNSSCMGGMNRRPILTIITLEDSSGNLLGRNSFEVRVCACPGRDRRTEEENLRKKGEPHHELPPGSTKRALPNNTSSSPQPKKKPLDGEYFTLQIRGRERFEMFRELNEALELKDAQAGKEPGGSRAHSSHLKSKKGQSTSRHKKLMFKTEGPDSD

Row | SMILES | liver cell % of control [1] | parasite % of control [1] | percent of negative control (+Dex) [2] | z-score [2] | EGFP object count [3] | EGFP/DsRed ratio [3] | fraction signal [4]
1 | CC(=O)NC(Cc1ccc(OP(=O)(O)O)cc1)C(=O)NC1CCC(=O)N2CCCC(C(=O)NCc3cccc4ccccc34)N2C1=O (stereo not given) | 98.5% | 45.1% (inactive) | 100% (inactive) | -0.165 | 8 | 0.214 (inactive) | -0.0075 (inactive)
2 | Cn1cc(C2=C(c3cn(CCSC(=N)N)c4ccccc34)C(=O)NC2=O)c2ccccc21 | 92.2% | 26.4% (inactive) | 96.5% (inactive) | 0.445 | 2.5 | 0.00335 (inactive) | -0.018 (inactive)
3 | NC1=NC(=O)C(=Cc2ccc3ncccc3c2)S1 | 101% | 50.6% (inactive) | 100% (inactive) | 0.495 | 4 | 0.204 (inactive) | -0.007 (inactive)
4 | Cn1cc(C2=C(c3cn(C)c4cc(N)ccc34)C(=O)NC2=O)c2ccccc21 | 85.5% | 26.4% (inactive) | 96% (inactive) | -2.26 | 41.5 | 0.462 (inactive) | -0.0115 (inactive)
5 | Cn1cc(C2=C(c3cn(CCCCN)c4ccccc34)C(=O)NC2=O)c2ccccc21 | 117% | 65.7% (inactive) | 98.5% (inactive) | 0.945 | 3.5 | 0.117 (inactive) | 0.01 (inactive)
6 | O=[N+]([O-])c1ccc2c(c1)C(c1ccccc1Cl)=Nc1cn[nH]c1N2 | 101% | 21.4% (inactive) | 109% (inactive) | -0.52 | 12 | 0.495 (inactive) | -0.005 (inactive)
7 | CC(=O)N1CCC(Nc2ncc3cc(Oc4ccc(F)cc4F)c(=O)n(C)c3n2)CC1 | 113% | 81.4% (inactive) | 102% (inactive) | 0.13 | 2 | 0.0142 (inactive) | -0.005 (inactive)
8 | CC(=O)Nc1ccc2c(c1)C(c1ccccc1Cl)=Nc1c(n[nH]c1C)N2 | 93.6% | 30.4% (inactive) | 95% (inactive) | -0.58 | 28.5 | 0.33 (inactive) | -0.003 (inactive)
9 | Nc1c(C(=O)c2ccc(C#CCN3CCOCC3)cc2)cnn1-c1ccc(F)cc1 | 110% | 75.7% (inactive) | 106% (inactive) | 1.64 | 4.5 | 0.119 (inactive) | 0.01 (inactive)
10 | Cn1c(=O)c(Oc2ccc(F)cc2F)cc2cnc(NCC(C)(C)O)nc21 | 102% | 62.1% (inactive) | 101% (inactive) | -0.01 | 4 | 0.146 (inactive) | -0.001 (inactive)
11 | O=C1NC(=NCCc2ccccc2F)SC1=Cc1ccc2ncccc2c1 | 108% | 44.4% (inactive) | 99% (inactive) | 0.18 | 12.5 | 0.349 (inactive) | -0.0025 (inactive)
12 | Cc1[nH]nc2c1N=C(c1ccccc1F)c1cc(C(N)=O)ccc1N2 | 91.5% | 76.9% (inactive) | 110% (inactive) | 0.59 | 54.5 | 0.555 (active) | -0.005 (inactive)
13 | Cn1cc(C2=C(c3ccsc3)C(=O)NC2=O)c2ccccc21 | 108% | 30% (inactive) | 92.5% (inactive) | -0.045 | 3.5 | 0.27 (inactive) | -0.0155 (inactive)
14 | COc1ccc(O)c(C(=O)c2ccc(C(=O)O[C@H]3CCCNC[C@@H]3NC(=O)c3ccncc3)cc2)c1F | 113% | 109% (inactive) | 62% (active) | -1.53 | 15.5 | 0.253 (inactive) | 0.001 (inactive)
15 | Cn1cc(C2=C(c3c(S(C)=O)n(C)c4ccccc34)C(=O)NC2=O)c2ccccc21 (stereo not given) | 123% | 78.6% (inactive) | 97.5% (inactive) | 0.295 | 5 | 0.591 (inactive) | -0.003 (inactive)
16 | Nc1c(C(=O)c2cccc(C#CCN3CCOCC3)c2)cnn1-c1ccc(F)cc1 | 159% | 75.7% (inactive) | 120% (inactive) | 1.29 | 2.5 | 0.12 (inactive) | 0.0055 (inactive)
17 | O=C1NC(=NCCc2ccccn2)SC1=Cc1ccc2ncccc2c1 | 170% | 32.1% (inactive) | 92.5% (inactive) | 0.025 | 5.5 | 0.134 (inactive) | 0.0055 (inactive)
18 | CC(=O)Nc1ccc2c(c1)c(C1=C(c3cn(C)c4ccccc34)C(=O)NC1=O)cn2C | 87.4% | 47.8% (inactive) | 97.5% (inactive) | -1.79 | 35.5 | 0.557 (inactive) | -0.0135 (inactive)
19 | Cn1cc(C2=C(c3cn(C)c4c(N)cccc34)C(=O)NC2=O)c2ccccc21 | 92.4% | 40.1% (inactive) | 108% (inactive) | -1.47 | 87.5 | 1.36 (active) | -0.003 (inactive)
20 | Cn1cc(C2=C(c3cccnc3)C(=O)NC2=O)c2ccccc21 | 312% | 2% (active) | 110% (inactive) | -1.34 | 8.5 | 0.135 (inactive) | -0.005 (inactive)
